From PubChem BioAssay AID602141 (Sanford-Burnham Center for Chemical Genomics, 2011)
About 1,300 (0.36%) of roughly 360,000 compounds were called active.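 The calls were made as follows: active = corrected activity change at or below -50% at 5 µM; inactive = the rest.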 For the sample, actives were picked, then their nearest neighbours and some compounds at random.

Test: cytotoxicity in KKLEB CF airway cells, primary screen, cytotoxicity control for CF NF-kB inhibitor project, cell-based, uHTS, fluorescence assay plates (AID 602141)
Settings: KKLEB CF airway cells viability, ATPlite luminescence, overnight, at 5 µM, hits give low values
For `O=C(CSC1c2ccccc2-c2ccccc21)N/N=C/c1ccccc1`, the activity change (cytotoxicity) was 11.7% (inactive).
In the case of `C[C@@]1([C@@H](NP(=O)(c2ccccc2)c2ccccc2)c2ccccc2)C[C@H]1CCO`, the activity change (cytotoxicity) is reported as 15% (inactive).
For `COC1C(O)C(C)OC(OC2CCC3(C=O)C(CCC4C3CCC3(C)C(C5=CC(=O)OC5)CCC43O)C2)C1O` (stereo not given), the activity change (cytotoxicity) was -58.4% [cells stimulated with P. aeruginosa culture filtrate] (active).
For `CC(=O)OC1C2(CC3N4C(=O)C5(CO)SSC4(CC31O)C(=O)N5C)OC(C)C(C)(C)C2=O` (stereo not given), the activity change (cytotoxicity) was -95% [cells stimulated with P. aeruginosa culture filtrate] (active).
In the case of `CCC(C)n1c(O)c(/C=N/Nc2nc3c(c(=O)n(C)c(=O)n3C)n2C)c(=O)[nH]c1=S` (stereo not given), the activity change (cytotoxicity) is reported as -14.1% (inactive).
For `COC(=O)C1=C(c2ccc(Cl)c(C(F)(F)F)c2)C[C@@H]2CC[C@H]1N2C(=O)NC(C)C`, the activity change (cytotoxicity) was -0.4% [cells stimulated with P. aeruginosa culture filtrate] (inactive).
For `Cc1nn(Cc2ccccc2Cl)c(Cl)c1C(=O)OC(C(=O)NC(N)=O)C(C)C` (stereo not given), the activity change (cytotoxicity) was -1.6% (inactive).
In the case of `Cc1c(Oc2cc(NN3CCCCC3)c([N+](=O)[O-])cc2[N+](=O)[O-])cccc1[N+](=O)[O-]`, the activity change (cytotoxicity) is reported as -5.7% (inactive).
For `CCc1cccc2c(C#N)cn(CC(=O)N3CCOCC3)c12`, the activity change (cytotoxicity) was 3.2% (inactive).
For `CC(Cc1ccccc1)NCCC(c1ccccc1)c1ccccc1` (stereo not given), the activity change (cytotoxicity) was -16.7% (inactive).
For `CCCCCCCCCCCCn1ccc(=N)cc1`, the activity change (cytotoxicity) was -61.1% (active).
In the case of `c1cncc(CNCCc2c[nH]c3ccccc23)c1`, the activity change (cytotoxicity) is reported as 7.7% (inactive).
For `Cc1ccc2c(c1)C1CN(C)CCC1N2C(=O)Cn1nnc(-c2ccccc2F)n1` (stereo not given), the activity change (cytotoxicity) was 2% (inactive).
For `CC1=C(C(=O)Nc2ccccc2)S(=O)(=O)CCO1`, the activity change (cytotoxicity) was -6% (inactive).
In the case of `CCOc1cccc(=NC2CCCCC2)c2c(C)[nH]c(C)c12`, the activity change (cytotoxicity) is reported as 4.1% (inactive).
With `CC1([N+](=O)[O-])COP(=O)(Nc2ccc(F)cc2)OC1` (stereo not given) the activity change (cytotoxicity) was 8.2% [cells stimulated with P. aeruginosa culture filtrate] (inactive).
With `O=c1[nH]c2ccccc2n1C1CCN(C(c2ccnc3ccccc23)c2nnnn2Cc2ccccc2)CC1` (stereo not given) the activity change (cytotoxicity) was -13.5% [cells stimulated with P. aeruginosa culture filtrate] (inactive).
With `CC(=O)NCC1=C(c2ccc3ccccc3c2)C[C@@H]2CC[C@H]1N2Cc1ccco1` the activity change (cytotoxicity) was -7.6% (inactive).
With `COc1ccc(NC(=O)c2cn(CCC#N)nc2-c2ccc([N+](=O)[O-])cc2)cc1` the activity change (cytotoxicity) was -13.1% (inactive).
For `Cc1ccc(CN2CCCC(C(=O)c3ccc4c(c3)OCO4)C2)cc1C` (stereo not given), the activity change (cytotoxicity) was -12.8% (inactive).
For `C[C@]12CC[C@H](O)C[C@H]1CC[C@@H]1C2CC[C@]2(C)[C@@H](C3=CC(=O)OC3)[C@@H](O)C[C@]12O` (stereo not given in full), the activity change (cytotoxicity) was -53.3% [cells stimulated with P. aeruginosa culture filtrate] (active).
With `CC12CCC(O)CC1CCC1C2CCC2(C)C(C(=O)CC(O)C(F)(F)F)CCC12` (stereo not given) the activity change (cytotoxicity) was 3.6% [cells stimulated with P. aeruginosa culture filtrate] (inactive).
With `CCc1nc2ccccc2c(=O)n1-c1cccc(OC)c1` the activity change (cytotoxicity) was -1.5% (inactive).
In the case of `c1ccc(C2NCc3ccccc3-n3cccc32)cc1` (stereo not given), the activity change (cytotoxicity) is reported as -7.9% (inactive).
In the case of `CC1=C(C(=O)Nc2ccccc2)SCCO1`, the activity change (cytotoxicity) is reported as -58.9% (active).
In the case of `CSCCC(c1nnnn1C(C)(C)C)N1CCC(n2c(=O)[nH]c3ccccc32)CC1` (stereo not given), the activity change (cytotoxicity) is reported as -1.4% [cells stimulated with P. aeruginosa culture filtrate] (inactive).
For `O=c1[nH]c2ccccc2n1C1CCN(C(c2ccccc2)c2nnnn2Cc2ccccc2)CC1` (stereo not given), the activity change (cytotoxicity) was -106% [cells stimulated with P. aeruginosa culture filtrate] (active).
With `Cc1ccc(C(C)C)c(OCC(=O)N2CCN(CC(=O)N3CCOCC3)CC2)c1` the activity change (cytotoxicity) was -1.3% [cells stimulated with P. aeruginosa culture filtrate] (inactive).
For `COCCNC(=O)CN1C2CCC1CC(O)(c1cccnc1)C2` (stereo not given), the activity change (cytotoxicity) was 1.5% (inactive).
With `O=c1[nH]c(CN2CC=C(c3ccccc3)CC2)nc2scc(-c3cccs3)c12` the activity change (cytotoxicity) was 0.9% (inactive).
